Targets include Musashi-1 (Homo sapiens, UniProt O43347); FIR (Homo sapiens, UniProt Q9UHX1); HNRNPCP5 (Homo sapiens, UniProt B2RXH8); IGF2BP1 (Homo sapiens, UniProt Q9NZI8); hnRNP-I(3-4) (Homo sapiens, UniProt P26599).
Common to all, as to assay: protein domain microarray probed with biotinylated miRNA; Domain array: 20 mM Tris-HCl pH 7.4, 200 mM KCl, 0.2 mM EDTA, 0.05% NP40, 2 ug/ul heparin, overnight 4 C. ORF array: PBS pH 7.0 with RNase inhibitor, 100 ng RNA; high values mean tight binding
What all share (conditions): ssRNA

A further assay deals with T1, hnRNP-F (Homo sapiens, UniProt P52597).
T1 sequence: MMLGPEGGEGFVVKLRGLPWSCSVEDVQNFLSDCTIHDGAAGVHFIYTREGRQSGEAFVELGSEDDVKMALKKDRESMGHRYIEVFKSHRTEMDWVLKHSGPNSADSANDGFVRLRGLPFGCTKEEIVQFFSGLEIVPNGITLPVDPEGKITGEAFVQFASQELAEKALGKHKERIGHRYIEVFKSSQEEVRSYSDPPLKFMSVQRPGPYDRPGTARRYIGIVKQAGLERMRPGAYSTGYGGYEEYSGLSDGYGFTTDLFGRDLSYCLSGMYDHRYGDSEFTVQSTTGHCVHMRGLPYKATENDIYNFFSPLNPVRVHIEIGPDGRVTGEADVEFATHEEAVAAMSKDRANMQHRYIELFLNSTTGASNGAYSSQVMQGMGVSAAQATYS

A further assay deals with T2, GRSF1 (Homo sapiens, UniProt Q12849).
T2 sequence: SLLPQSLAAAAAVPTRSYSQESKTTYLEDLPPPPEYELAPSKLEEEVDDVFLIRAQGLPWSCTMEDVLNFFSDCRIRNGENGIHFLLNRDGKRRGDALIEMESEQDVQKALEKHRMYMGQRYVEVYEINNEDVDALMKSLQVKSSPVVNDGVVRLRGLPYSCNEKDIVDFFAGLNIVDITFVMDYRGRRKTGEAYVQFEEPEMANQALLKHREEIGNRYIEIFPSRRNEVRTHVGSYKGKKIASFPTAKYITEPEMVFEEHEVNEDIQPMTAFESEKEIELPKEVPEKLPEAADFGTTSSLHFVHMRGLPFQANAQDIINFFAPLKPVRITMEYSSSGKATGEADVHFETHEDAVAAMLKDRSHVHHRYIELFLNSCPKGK

The next assay addresses T3, ENOX2 (Homo sapiens, UniProt Q16206).
T3 sequence: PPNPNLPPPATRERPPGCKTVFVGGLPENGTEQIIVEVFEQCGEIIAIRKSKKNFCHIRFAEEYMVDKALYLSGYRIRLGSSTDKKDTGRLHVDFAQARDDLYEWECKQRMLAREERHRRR

Another assay deals with T4, TAT-SF1 (Homo sapiens, UniProt O43719).
T4 sequence: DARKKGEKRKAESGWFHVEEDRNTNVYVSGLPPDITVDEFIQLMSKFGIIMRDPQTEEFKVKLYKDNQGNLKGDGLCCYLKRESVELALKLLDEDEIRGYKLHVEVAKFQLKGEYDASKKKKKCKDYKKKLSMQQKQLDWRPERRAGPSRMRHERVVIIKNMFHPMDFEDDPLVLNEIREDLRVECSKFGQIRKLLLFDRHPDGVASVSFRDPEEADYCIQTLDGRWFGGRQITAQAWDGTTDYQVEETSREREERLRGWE

The target in a further assay is T5, AKAP1 (Homo sapiens, UniProt Q92667).
T5 sequence: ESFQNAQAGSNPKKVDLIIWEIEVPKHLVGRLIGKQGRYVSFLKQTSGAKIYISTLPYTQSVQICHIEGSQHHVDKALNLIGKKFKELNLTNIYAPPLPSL

The source of these data is article PMC11574364.

Sequence of FIR (Q9UHX1 110-559): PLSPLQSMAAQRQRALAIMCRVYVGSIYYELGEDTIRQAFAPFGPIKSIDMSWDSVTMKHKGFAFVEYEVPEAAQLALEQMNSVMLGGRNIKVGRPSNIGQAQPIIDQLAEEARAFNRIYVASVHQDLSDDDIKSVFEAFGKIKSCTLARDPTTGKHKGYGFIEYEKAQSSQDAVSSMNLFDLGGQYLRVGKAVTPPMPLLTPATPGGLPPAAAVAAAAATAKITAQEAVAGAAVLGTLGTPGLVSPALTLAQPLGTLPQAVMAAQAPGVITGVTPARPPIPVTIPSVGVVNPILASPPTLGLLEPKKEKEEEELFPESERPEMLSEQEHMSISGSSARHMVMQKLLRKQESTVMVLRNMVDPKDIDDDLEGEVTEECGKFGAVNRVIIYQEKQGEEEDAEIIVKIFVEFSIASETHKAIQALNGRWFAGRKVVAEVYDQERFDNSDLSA
Sequence of Musashi-1 (O43347 1-203): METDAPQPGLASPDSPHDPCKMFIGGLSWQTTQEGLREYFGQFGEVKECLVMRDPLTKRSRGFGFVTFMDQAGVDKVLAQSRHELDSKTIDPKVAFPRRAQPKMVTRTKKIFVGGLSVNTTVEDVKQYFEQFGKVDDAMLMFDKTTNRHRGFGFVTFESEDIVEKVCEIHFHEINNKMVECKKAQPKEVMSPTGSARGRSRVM
Sequence of HNRNPCP5 (B2RXH8 1-110): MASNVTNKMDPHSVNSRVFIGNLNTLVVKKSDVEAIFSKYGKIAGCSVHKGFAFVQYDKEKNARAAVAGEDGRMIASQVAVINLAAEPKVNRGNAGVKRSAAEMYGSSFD
Sequence of IGF2BP1 (Q9NZI8 1-176): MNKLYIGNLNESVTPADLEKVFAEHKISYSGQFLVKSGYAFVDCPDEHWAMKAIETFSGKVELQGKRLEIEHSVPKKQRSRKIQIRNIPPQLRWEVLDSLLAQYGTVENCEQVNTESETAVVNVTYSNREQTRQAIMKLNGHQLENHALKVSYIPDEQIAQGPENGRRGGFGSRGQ
Sequence of hnRNP-I(3-4) (P26599 346-557): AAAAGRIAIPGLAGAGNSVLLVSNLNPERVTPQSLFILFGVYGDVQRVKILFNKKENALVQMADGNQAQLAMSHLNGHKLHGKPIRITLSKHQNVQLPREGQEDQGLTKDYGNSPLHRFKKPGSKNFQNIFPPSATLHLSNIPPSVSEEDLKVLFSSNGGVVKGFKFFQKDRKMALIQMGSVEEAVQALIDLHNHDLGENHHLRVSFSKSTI

In the case of UGAGGUAGUAGGUUGUAUGGUU, the binding signal is 2400 ± 10.1 fluorescence intensity with Musashi-1; 1510 ± 21.2 fluorescence intensity with FIR; 65.5 ± 1.7 fluorescence intensity with HNRNPCP5; 953.1 ± 0.948 fluorescence intensity in the assay with hnRNP-F; 43 ± 9.13 fluorescence intensity with IGF2BP1; 2945 ± 11.9 fluorescence intensity with GRSF1. In addition, the binding signal was 934 ± 43.3 fluorescence intensity with hnRNP-I(3-4), 74.91 ± 0.417 fluorescence intensity with ENOX2, 116 ± 5.61 fluorescence intensity with TAT-SF1 and 102 ± 9.24 fluorescence intensity with AKAP1.
For the sequence UAGCUUAUCAGACUGAUGUUGA, the binding signal in the assay with Musashi-1 was found to be 156 ± 11 fluorescence intensity; with FIR, 1240 ± 132 fluorescence intensity; in the assay with HNRNPCP5 it was 23.4 ± 0.714 fluorescence intensity; in the assay with hnRNP-F, 25.7 ± 1.8 fluorescence intensity; with IGF2BP1, 23 ± 0.714 fluorescence intensity; in the assay with GRSF1, 39.7 ± 8.15 fluorescence intensity. In the assay with hnRNP-I(3-4), this sequence registered a binding signal of 230 ± 15.3 fluorescence intensity.
For AGAGGUAGUAGGUUGCAUAGUU, the binding signal stood at 3624 ± 8.34 fluorescence intensity in the assay with Musashi-1; 939 ± 116 fluorescence intensity with FIR; 48 ± 3.14 fluorescence intensity in the assay with HNRNPCP5; 2388 ± 13.7 fluorescence intensity in the assay with hnRNP-F; 35.9 ± 7.28 fluorescence intensity in the assay with IGF2BP1; 4990 ± 87.4 fluorescence intensity with GRSF1. Besides, the binding signal with hnRNP-I(3-4) was determined as 786.56 ± 0.269 fluorescence intensity; with ENOX2 it was 77.1 ± 15.4 fluorescence intensity; in the assay with TAT-SF1, 125.2 ± 1.17 fluorescence intensity; with AKAP1 it was 91.72 ± 0.827 fluorescence intensity.
On to UGAGGUAGUAGGUUGUGUGGUU, for which the binding signal in the assay with Musashi-1 was found to be 1830 ± 23.3 fluorescence intensity; with FIR, 1610 ± 121 fluorescence intensity; with HNRNPCP5, 93.8 ± 2.53 fluorescence intensity; with hnRNP-F, 1210 ± 41.5 fluorescence intensity; with IGF2BP1 it was 47.9 ± 7.33 fluorescence intensity; with GRSF1 it was 2120 ± 63.5 fluorescence intensity. In addition, the binding signal with hnRNP-I(3-4) came to 945.75 ± 0.764 fluorescence intensity; with ENOX2 it was 118 ± 1.51 fluorescence intensity; with TAT-SF1, 184.1 ± 0.318 fluorescence intensity; with AKAP1 it was 202 ± 12.1 fluorescence intensity.
Regarding UGAGGUAGUAGGUUGUAUAGUU, the binding signal in the assay with Musashi-1 worked out at 1480 ± 17 fluorescence intensity; in the assay with FIR it was 717 ± 15 fluorescence intensity; in the assay with HNRNPCP5, 24.6 ± 1.06 fluorescence intensity; with hnRNP-F it was 624 ± 22.5 fluorescence intensity; with IGF2BP1, 26.3 ± 0.771 fluorescence intensity; with GRSF1 it was 1790 ± 23.3 fluorescence intensity. Besides, the values for the binding signal with hnRNP-I(3-4), with ENOX2 and with TAT-SF1 were 323 ± 28.7 fluorescence intensity, 20.7 ± 2.55 fluorescence intensity and 33.2 ± 1.48 fluorescence intensity, respectively.
For CAGUGCAAUGAUGAAAGGGCAU, the binding signal was determined as 1460 ± 30.9 fluorescence intensity with Musashi-1; 384 ± 26.4 fluorescence intensity in the assay with FIR; 42.4 ± 3.23 fluorescence intensity in the assay with HNRNPCP5; 1670 ± 29.4 fluorescence intensity in the assay with hnRNP-F; 32.4 ± 2.43 fluorescence intensity in the assay with IGF2BP1; 2340 ± 154 fluorescence intensity with GRSF1. Besides, the binding signal was 401.7 ± 2.43 fluorescence intensity with hnRNP-I(3-4), 54.1 ± 16.7 fluorescence intensity in the assay with ENOX2, 90 ± 1.75 fluorescence intensity with TAT-SF1 and 47.9 ± 2.28 fluorescence intensity with AKAP1.
